# Where “and” joins values, the source holds several entries; their conditions need not be identical. Equal values may be shown once. Inconclusive results are not listed. Where a call stands in place of a potency, no number is given. The source holds several records for some structures; these can differ, active in one and inactive in another. Calls of active or inactive are those of the source. Unless noted, calls come from the whole dose curve; as a rule, active = well fitted curve in the direction sought with a large enough effect in the repeat runs; inconclusive = weak or mixed curves; inactive = no such curve, though single readings can be large; an effect the other way counts as inactive or inconclusive.
# What was measured:
# [1] = target: Peroxisome proliferator-activated receptor gamma (Homo sapiens) (UniProt P37231); assay: qHTS assay to identify small molecule antagonists of the peroxisome proliferator-activated receptor gamma (PPARg) signaling pathway (AID 743191; calls by dose curve; note: series mostly up to about 63 µM; nearly all actives have a fitted effect of over 30% in size)
# Peroxisome proliferator-activated receptor gamma (Homo sapiens), sequence (P37231 whole entry, looked up): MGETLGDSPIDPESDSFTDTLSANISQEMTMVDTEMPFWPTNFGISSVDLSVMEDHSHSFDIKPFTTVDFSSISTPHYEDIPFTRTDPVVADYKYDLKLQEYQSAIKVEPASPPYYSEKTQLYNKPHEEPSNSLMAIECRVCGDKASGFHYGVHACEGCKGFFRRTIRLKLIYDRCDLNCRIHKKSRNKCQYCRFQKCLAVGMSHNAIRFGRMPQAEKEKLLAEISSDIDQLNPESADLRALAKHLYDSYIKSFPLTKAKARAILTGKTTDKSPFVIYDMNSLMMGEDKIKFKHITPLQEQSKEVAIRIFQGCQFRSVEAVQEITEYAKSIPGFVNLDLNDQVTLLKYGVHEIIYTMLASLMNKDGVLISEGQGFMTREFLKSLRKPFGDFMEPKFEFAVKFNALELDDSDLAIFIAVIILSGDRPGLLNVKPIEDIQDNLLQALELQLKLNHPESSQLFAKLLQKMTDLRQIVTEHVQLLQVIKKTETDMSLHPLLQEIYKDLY
# Procedure, shortened: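 GeneBLAzer PPARg UAS-bla HEK293H cells carrying a UAS-driven beta-lactamase reporter were plated at 3000 cells/well, preincubated 5 h at 37C, then given compound for 17 h at 37C; LiveBLAzer B/G FRET substrate was read after 1 h at room temperature.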
# [2] = qHTS assay to identify small molecule antagonists of the peroxisome proliferator-activated receptor gamma (PPARg) signaling pathway - cell viability counter screen (AID 743194); note: nearly all actives have a fitted effect of over 55% in size; note: potency is the fitted concentration of half-maximal effect
# Procedure, shortened: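 PPARg-UAS-bla HEK293H cells were plated, rested 5 h at 37 C, then treated with compounds plus rosiglitazone (50 nM final) for 17 h at 37 C; viability was then read by CellTiter-Glo luminescence after 30 min at room temperature.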
# [3] = qHTS assay for small molecule agonists of the antioxidant response element (ARE) signaling pathway (AID 743202; active = well fitted activation curve with a large enough effect in the signal ratio in the repeat runs, not every such curve was filed as active; the % refers to the signal ratio; note: potency is the fitted concentration of half-maximal effect)
# Procedure, shortened: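 Read-out: LiveBLAzer B/G FRET substrate fluorescence after 2 h at room temperature, following 16 h compound treatment at 37 C of HepG2 cells carrying an ARE-driven beta-lactamase reporter.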
# [4] = qHTS assay for small molecule agonists of the antioxidant response element (ARE) signaling pathway - cell viability counter screen (AID 743203; calls by dose curve; note: nearly all actives have a fitted effect of over 55% in size; note: potency is the fitted concentration of half-maximal effect)
# Procedure, shortened: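 HepG2 cells carrying ARE-driven beta-lactamase; 2,000 cells/well; 5 hrs plating; compound pinned from DMSO; 16 hrs 37C/5% CO2; CellTiter-Glo added; 30 min RT; luminescence.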
# [5] = qHTS assay for small molecule activators of the heat shock response signaling pathway - cell viability counter screen (AID 743209); note: nearly all actives have a fitted effect of over 50% in size
# Procedure, shortened: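 Luminescence from CellTiter-Glo, added after the beta-lactamase FRET read, gave the viability signal. Cells were HSE-bla HeLa treated with DMSO-dissolved compounds for 5 h at 37 C following overnight plating.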
# [6] = qHTS assay for small molecule activators of the heat shock response signaling pathway (AID 743210; active = well fitted activation curve with a large enough effect in the signal ratio in the repeat runs, with a control signal flat, not every such curve was filed as active; the % refers to the signal ratio; note: series mostly up to about 63 µM)
# Procedure, shortened: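 HSE-bla HeLa cells (beta-lactamase reporter under heat shock response elements) were exposed to compounds for 5 h at 37 C, then loaded with LiveBLAzer B/G FRET substrate for 2.5 h at room temperature before fluorescence reading.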
# [7] = qHTS assay to identify small molecule agonists of the peroxisome proliferator-activated receptor delta (PPARd) signaling pathway - cell viability counter screen (AID 743211); note: nearly all actives have a fitted effect of over 55% in size; note: potency is the fitted concentration of half-maximal effect
# Procedure, shortened: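 PPARd-bla HEK293H cells (UAS-beta-lactamase reporter) were treated with compounds for 17 h at 37 C. Viability was then read in the same wells by CellTiter-Glo luminescence after 30 min at room temperature.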
# [8] = target: Estrogen receptor (Homo sapiens) (UniProt P03372); assay: qHTS assay to identify small molecule antagonists of the estrogen receptor alpha (ER-alpha) signaling pathway (AID 743069; active = well fitted curve in the direction sought with a large enough effect in the signal ratio in the repeat runs, not every such curve was filed as active; the % refers to the signal ratio)
# Estrogen receptor (Homo sapiens), sequence (P03372 whole entry, looked up): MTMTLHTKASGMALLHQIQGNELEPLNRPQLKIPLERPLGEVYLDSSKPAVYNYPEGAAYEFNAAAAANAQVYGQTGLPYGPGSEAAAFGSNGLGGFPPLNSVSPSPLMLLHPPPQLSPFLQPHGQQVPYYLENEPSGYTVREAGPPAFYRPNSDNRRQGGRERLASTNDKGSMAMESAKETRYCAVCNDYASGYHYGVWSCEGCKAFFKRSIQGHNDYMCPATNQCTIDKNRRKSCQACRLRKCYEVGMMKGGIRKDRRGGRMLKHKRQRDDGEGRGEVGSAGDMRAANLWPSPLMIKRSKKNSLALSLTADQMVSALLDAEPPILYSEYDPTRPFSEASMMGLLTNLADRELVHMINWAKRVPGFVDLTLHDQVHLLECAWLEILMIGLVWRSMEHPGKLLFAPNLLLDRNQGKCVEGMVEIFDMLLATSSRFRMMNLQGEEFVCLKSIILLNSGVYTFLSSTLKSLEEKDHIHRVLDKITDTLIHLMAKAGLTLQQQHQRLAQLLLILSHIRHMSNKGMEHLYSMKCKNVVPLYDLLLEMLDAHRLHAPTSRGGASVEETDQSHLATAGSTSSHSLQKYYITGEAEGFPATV
# Procedure, shortened: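 HEK293 cells stably carrying an ER-alpha-UAS-bla beta-lactamase reporter were pre-cultured overnight in 2% charcoal-stripped FBS medium. Test compounds in DMSO were added together with 17beta-estradiol for 18 hr at 37C. Read-out was fluorescence after 2 hr with LiveBLAzer B/G FRET substrate at room temperature.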
# [9] = qHTS assay to identify small molecule antagonists of the estrogen receptor alpha (ER-alpha) signaling pathway - cell viability counter screen (AID 743074; calls by dose curve; note: nearly all actives have a fitted effect of over 45% in size)
# [10] = target: Estrogen receptor (Homo sapiens) (UniProt P03372); assay: qHTS assay to identify small molecule agonists of the estrogen receptor alpha (ER-alpha) signaling pathway (AID 743075; calls by dose curve)
# [11] = target: Estrogen receptor (Homo sapiens) (UniProt P03372); assay: qHTS assay to identify small molecule agonists of the estrogen receptor alpha (ER-alpha) signaling pathway using the BG1 cell line (AID 743079); note: nearly all actives have a fitted effect of over 20% in size; note: potency is the fitted concentration of half-maximal effect
# [12] = qHTS assay to identify small molecule antagonists of the estrogen receptor alpha (ER-alpha) signaling pathway using the BG1 cell line (AID 743080; calls by dose curve; note: series mostly up to about 70 µM; nearly all actives have a fitted effect of over 25% in size)
# Procedure, shortened: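 Antagonist mode: compounds in DMSO were pinned onto BG1-Luc-4E2 cells alongside 17beta-estradiol agonist, incubated 21.5 h, and ERE-driven luciferase measured with ONE-Glo. Cytotoxicity was multiplexed using CellTiter-Fluor fluorescence.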
# [13] = qHTS assay to identify small molecule antagonists of the estrogen receptor alpha (ER-alpha) signaling pathway using the BG1 cell line - cell viability counter screen (AID 743081);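 note: compound given together with 17beta-estradiol as the ER stimulus; series mostly up to about 70 µM; nearly all actives have a fitted effect of over 45% in size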
# Aromatase (Homo sapiens) = Aromatase (Homo sapiens) (UniProt P11511); assay: qHTS assay to identify aromatase inhibitors (AID 743083); note: nearly all actives have a fitted effect of over 55% in size; note: potency is the fitted concentration of half-maximal effect
# Aromatase (Homo sapiens), sequence (P11511 whole entry, looked up): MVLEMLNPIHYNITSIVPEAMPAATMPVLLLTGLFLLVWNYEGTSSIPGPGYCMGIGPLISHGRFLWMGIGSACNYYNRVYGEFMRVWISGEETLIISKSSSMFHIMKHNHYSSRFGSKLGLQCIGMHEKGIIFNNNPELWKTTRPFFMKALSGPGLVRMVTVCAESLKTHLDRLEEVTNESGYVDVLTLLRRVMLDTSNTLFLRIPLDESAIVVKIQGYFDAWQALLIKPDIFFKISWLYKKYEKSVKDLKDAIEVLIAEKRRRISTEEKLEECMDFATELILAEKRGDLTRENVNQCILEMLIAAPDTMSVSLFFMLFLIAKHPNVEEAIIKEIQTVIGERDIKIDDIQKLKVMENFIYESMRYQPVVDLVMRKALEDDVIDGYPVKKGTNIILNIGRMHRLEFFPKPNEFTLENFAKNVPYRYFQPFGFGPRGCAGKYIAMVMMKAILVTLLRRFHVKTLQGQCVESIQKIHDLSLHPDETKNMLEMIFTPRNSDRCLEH
# [14] = qHTS assay to identify aromatase inhibitors - cell viability counter screen (AID 743084)
# [15] = target: Aryl hydrocarbon receptor (Homo sapiens) (UniProt P35869); assay: qHTS assay to identify small molecule that activate the aryl hydrocarbon receptor (AhR) signaling pathway (AID 743085); note: nearly all actives have a fitted effect of over 15% in size; note: potency is the fitted concentration of half-maximal effect;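 for activation: HG2L7.5c1 human HepG2 liver cells with stably integrated DRE-driven firefly reporter; series mostly up to about 70 µM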
# Aryl hydrocarbon receptor (Homo sapiens), sequence (P35869 whole entry, looked up): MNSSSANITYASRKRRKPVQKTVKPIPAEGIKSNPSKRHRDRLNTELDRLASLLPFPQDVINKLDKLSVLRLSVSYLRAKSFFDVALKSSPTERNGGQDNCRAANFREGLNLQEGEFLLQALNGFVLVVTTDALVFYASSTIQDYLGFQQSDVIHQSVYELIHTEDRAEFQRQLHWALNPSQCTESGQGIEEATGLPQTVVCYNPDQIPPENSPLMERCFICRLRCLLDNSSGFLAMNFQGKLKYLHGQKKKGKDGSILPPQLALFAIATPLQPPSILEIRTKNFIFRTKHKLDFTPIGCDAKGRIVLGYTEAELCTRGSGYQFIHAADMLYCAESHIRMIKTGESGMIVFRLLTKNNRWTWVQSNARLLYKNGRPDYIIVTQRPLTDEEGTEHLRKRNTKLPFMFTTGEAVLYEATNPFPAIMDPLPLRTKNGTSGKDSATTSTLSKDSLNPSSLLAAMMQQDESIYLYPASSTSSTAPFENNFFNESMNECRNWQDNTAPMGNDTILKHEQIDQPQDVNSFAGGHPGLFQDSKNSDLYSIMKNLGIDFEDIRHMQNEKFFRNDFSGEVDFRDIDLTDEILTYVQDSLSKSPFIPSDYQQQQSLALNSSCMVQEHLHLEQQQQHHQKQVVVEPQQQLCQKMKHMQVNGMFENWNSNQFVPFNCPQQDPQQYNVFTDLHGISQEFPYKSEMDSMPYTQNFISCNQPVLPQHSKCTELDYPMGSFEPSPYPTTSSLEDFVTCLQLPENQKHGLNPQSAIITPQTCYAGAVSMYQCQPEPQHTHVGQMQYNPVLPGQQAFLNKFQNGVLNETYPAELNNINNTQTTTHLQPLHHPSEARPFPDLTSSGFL
# Procedure, shortened: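 HepG2 cells (HG2L7.5c1) stably carrying a firefly luciferase reporter driven by 20 dioxin responsive elements were exposed to compound for 24 h at 37C after a 5 h settling period; luminescence rise (ONE-Glo) indicated activation.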
# [16] = qHTS assay to identify small molecule that activate the aryl hydrocarbon receptor (AhR) signaling pathway - cell viability counter screen (AID 743086);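 note: HepG2 liver cells carrying the AhR DRE luciferase reporter; series mostly up to about 70 µM; nearly all actives have a fitted effect of over 45% in size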
# Procedure, shortened: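 HepG2-AhR-luc (HG2L7.5c1) cells, 4000/well, were preincubated 5 h at 37C, exposed to compound in qHTS format for 24 hr at 37C, then given CellTiter-Fluor for 30 min; viability was read as fluorescence in the reporter wells.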
# [17] = target: Peroxisome proliferator-activated receptor gamma (Homo sapiens) (UniProt P37231); assay: qHTS assay to identify small molecule agonists of the peroxisome proliferator-activated receptor gamma (PPARg) signaling pathway (AID 743094; active = well fitted activation curve with a large enough effect in the signal ratio in the repeat runs, not every such curve was filed as active; the % refers to the signal ratio)
# Procedure, shortened: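 Beta-lactamase FRET fluorescence was the read-out after a 1 h room-temperature substrate step, following 17 h compound treatment at 37C of HEK293H cells expressing a UAS-driven bla reporter responsive to PPARg.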
# [18] = test system: thyroid hormone receptor (rat, GH3 cells); assay: qHTS assay to identify small molecule agonists of the thyroid receptor (TR) signaling pathway (AID 743066; calls by dose curve)
compound,measurement,setting,value
Cc1c(N)cccc1C(F)(F)F,Potency,[1],inactive
same,Potency,[2],inactive
same,Potency,[3],inactive
same,Potency,[4],inactive
same,Potency,[5],inactive
same,Potency,[6],inactive
same,Potency,[7],inactive
Cc1cccc(C)c1NC(=O)c1ccc(N)cc1,Potency,[1],inactive
same,Potency,[2],inactive
same,Potency,[3],inactive
same,Potency,[4],inactive
same,Potency,[5],inactive
same,Potency,[6],inactive
same,Potency,[7],inactive
Clc1sc(Cl)c(Cl)c1Cl,Potency,[8],inactive
same,Potency,[9],inactive
same,Potency,[10],inactive
same,Potency,[11],inactive
same,Potency,[12],inactive
same,Potency,[13],inactive
same,Potency,Aromatase (Homo sapiens),inactive
same,Potency,[14],inactive
same,Potency,[15],inactive
same,Potency,[16],inactive
same,Potency,[17],inactive
same,Potency,[1],inactive
same,Potency,[2],inactive
same,Potency,[3],inactive
same,Potency,[5],inactive
same,Potency,[6],inactive
same,Potency,[7],inactive
CC1=CCC(=C(C)C)CC1,Potency,[8],inactive
same,Potency,[9],inactive
same,Potency,[10],inactive
same,Potency,[11],68.6 µM (active)
same,Potency,[12],inactive
same,Potency,[13],inactive
same,Potency,Aromatase (Homo sapiens),inactive
same,Potency,[14],inactive
same,Potency,[15],inactive
same,Potency,[16],inactive
same,Potency,[17],inactive
same,Potency,[2],inactive
same,Potency,[5],inactive
same,Potency,[6],inactive
same,Potency,[7],inactive
O=C(O)CN(CCN(CC(=O)O)CC(=O)O)CC(=O)O,Potency,[9],inactive
same,Potency,[13],inactive
same,Potency,Aromatase (Homo sapiens),inactive
same,Potency,[14],inactive
same,Potency,[15],inactive
same,Potency,[16],inactive
same,"activity change, negative = cytotoxicity",[2],4.6% [at 2.7 µM] (inactive)
same,activation,[3],-0.355% [at 3.74 µM] (inactive)
same,"activity change, negative = cytotoxicity",[5],20.3% [at 2.7 µM] (inactive)
same,"activity change, negative = cytotoxicity",[7],0.566% [at 2.7 µM] (inactive)
S=C([S-])NCCNC(=S)[S-].S=C([S-])NCCNC(=S)[S-].[Mn+2].[Zn+2],outcome,[18],inactive
same,Potency,Aromatase (Homo sapiens),inactive
same,Potency,[14],inactive
same,Potency,[15],inactive
same,Potency,[16],inactive
same,Potency,[3],4.73 µM (active)
same,Potency,[5],inactive
same,Potency,[7],inactive
CCOC(=O)NNc1ccc(N(CC)CC(C)O)nn1 (centres undefined),Potency,[8],inactive
same,Potency,[9],inactive
same,Potency,[10],inactive
same,Potency,[11],inactive
same,Potency,[12],inactive
same,Potency,[13],inactive
same,Potency,Aromatase (Homo sapiens),inactive
same,Potency,[14],inactive
same,Potency,[15],inactive
same,Potency,[16],inactive
same,Potency,[1],inactive
same,Potency,[2],inactive
same,Potency,[3],inactive
same,Potency,[5],inactive
same,Potency,[6],inactive
same,Potency,[7],inactive
CN(C)[C@@H](CCOc1cccc2ccccc12)c1ccccc1,Potency,[5],inactive
same,Potency,[7],23.7 µM (active)
COc1ccc2c(c1)c(CC(=O)OC/C=C(\C)CC/C=C(\C)CCC=C(C)C)c(C)n2C(=O)c1ccc(Cl)cc1,Potency,[2],inactive
same,Potency,[4],inactive
same,Potency,[7],inactive
Oc1c(I)cc(Cl)c2cccnc12,outcome,[18],inactive
same,Potency,[13],inactive
same,Potency,Aromatase (Homo sapiens),inactive and 27.3 µM (active)
same,Potency,[14],inactive
same,Potency,[15],944 nM (active) and 61 µM (active)
same,Potency,[16],inactive
same,Potency,[2],4.36 µM (active) and 5.96 µM (active)
same,Potency,[4],68.5 µM (active)
same,Potency,[5],inactive
